# Assay results: PubChem BioAssay (Tox21)
# Inconclusive results are not listed. Unmarked numbers belong to inactive results. Active and inactive are the calls of the source. Calls come from the whole dose curve.
# Experiment: p53 small molecule agonists, cell-based qHTS assay with human liver microsomes (AID 1963577);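 note: p53 response element beta-lactamase reporter cells with liver microsomes plus NADPH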
# Conditions: HCT-116 p53RE-bla with human liver microsomes, ratio, 16 h; series mostly up to 66 µM; activation: at the top concentration
# Source text: National Center for Advancing Translational Sciences [NCATS]
# Division of Preclinical Innovation [DPI]
# U.S. Environmental Protection Agency [EPA]
# National Institutes of Environmental Health Sciences [NIEHS]
# National Toxicology Program [NTP]
# U.S. Food and Drug Administration [FDA]
# p53, a tumor suppressor protein, is activated following cellular insult, including DNA damage and other cellular stresses. The activation of p53 regulates cell fate by inducing DNA repair, cell cycle arrest, apoptosis, or cellular senescence. The activation of p53, therefore, is a good indicator of DNA damage and other cellular stresses. […] The activation of the reporter gene under culture conditions can be detected by fluorescence intensity.
# Tox21 Assay Protocol Summary:
# The p53RE-bla cells were dispensed at 4,000cells/3ul/well in 1536-well black-clear bottom plates. After the assay plates were incubated at 37 C, 5% CO2 incubator for 5 hours, 23 nL of compounds dissolved in DMSO, positive controls or DMSO only was transferred to the assay plate. Following compound addition, 3 uL of human liver microsomes (XenoTech, Kansas City, KS) at final concentration of 0.5 mg/mL and 1uL of Beta-Nicotinamide adenine dinucleotide 2-phosphate (NADPH) at final concentration of 0.5 mg/mL were transferred to the assay plate. The plates were incubated at 37 C for 16 hours. 1 uL of LiveBLAzer detection mixture was added to each well and the plates were incubated at room temperature in the dark for 2 h.
# % is set by controls: 0 for no effect and ±100 for the full control effect.
SMILES,activation,Potency
COc1cc(N)c(Cl)cc1C(=O)NC1CN2CCC1CC2 (stereo not given),0.462% [at 30.3 µM],
Nc1c(Oc2ccccc2)cc(O)c2c1C(=O)c1ccccc1C2=O,-8.36% [at 30.3 µM],
CCNc1nc(NCC)nc(SC)n1,-15.3%,
COc1cc(OC)nc(Oc2cccc(Oc3nc(OC)cc(OC)n3)c2C(=O)O)n1,2.26%,
O=[N+]([O-])c1ccc(CBr)cc1,-0.487%,
CCCCCCCCOC(=O)c1ccccc1C(=O)OCCCCCCCC,,inactive
CCCCCCCCCCCCCCCl,-2.52%,
C=CCN1CC[C@]23CCCC[C@H]2[C@H]1Cc1ccc(O)cc13,-6.65% [at 30.3 µM],
CC(C)OC(=O)Nc1ccccc1,,inactive
ClCc1ccccc1,6.33%,
Cc1ccccc1N,,inactive
Cc1cccc(N=Nc2ccc(N(C)C)cc2)c1,,inactive
O=C(O)COc1ccc(Cl)cc1Cl,,inactive
NC(=O)c1cc([N+](=O)[O-])cc([N+](=O)[O-])c1,3.92% [at 30.3 µM],
CCC(=O)O[C@@H]1C=C2CCC3C(CCC4(C)C3CC[C@@H]4OC(=O)CC)C2CC1 (stereo not given in full),3% [at 30.3 µM],
CC(=NC#N)N(C)Cc1ccc(Cl)nc1,6.36%,
CC1OC(C)OC(C)O1 (stereo not given),,inactive
Cc1ccc2c(c1N)C(=O)c1ccccc1C2=O,-12.7%,
N#Cc1ccc(Cl)cc1,-4.01%,
Brc1c(Br)c(Br)c(Br)c(Br)c1Br,1.36% [at 5.99 µM],

SMILES,activation,Potency
C=CCc1ccccc1O,-1.84%,
N#Cc1c(Cl)c(Cl)c(Cl)c(C#N)c1Cl,-18.4%,
CCC/C=N/O,,inactive
CC(=O)C(C)(C)C,0.955%,
CN(C)CCc1ccc(O)cc1,-0.636% [at 30.3 µM],
C=CCN1C[C@H](C)N([C@H](c2ccc(C(=O)N(CC)CC)cc2)c2cccc(OC)c2)C[C@H]1C,-0.912% [at 30.3 µM],
CS(=O)(=O)NC(=O)c1cc(Oc2ccc(C(F)(F)F)cc2Cl)ccc1[N+](=O)[O-],,inactive
N#Cc1cccc(C#N)c1,,inactive
CCOC(=O)c1ccccc1C(=O)OCC,,inactive
O=P(OCCCl)(OCCCl)OCCCl,,inactive
N#CN=C(N)N,,inactive
[P]#[In],-1.17%,
C=CC#N,,inactive
c1ccc(CN2CCNCC2)cc1,1.57% [at 172 µM],
Nc1cccc(Cl)c1,,inactive
ClC(Cl)=C(c1ccc(Cl)cc1)c1ccc(Cl)cc1,,inactive
CC[N+](=O)[O-],,inactive
CCC(=O)O[C@H]1CC[C@H]2[C@@H]3CCC4=CC(=O)CC[C@]4(C)[C@H]3CC[C@]12C,,inactive
C=CCSSCC=C,-0.76%,
CC1(C)[C@H](C(=O)O[C@H](C#N)c2cccc(Oc3ccccc3)c2)[C@@H]1C=C(Br)Br,,inactive
